Experimental findings from PubChem BioAssay (EPA / NIEHS) are described below.

Usually AC50 stands for the concentration giving half of the maximal activity seen.

Active and inactive are the calls of the source. Rule for the calls: active = hit-call score of the fitted dose curve at least 0.9, where 1 is the maximum; inactive = score below 0.9.

This experiment is described as follows: BSK_SAg_PBMCCytotoxicity: PBMC Cytotoxicity Assessment in the BioMAP Diversity Plus: SAg Assay (AID 2283093).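 Note: fitted both ways against DMSO so a hit may be loss or gain of signal.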 The conditions noted are these: primary human HUVEC with PBMC. As for the experimental part: BSK_SAg is a cell-based, multiplexed-readout assay that uses umbilical vein endothelium and peripheral blood mononuclear cells, a human vascular primary cell co-culture, with measurements taken at 24 hours after chemical dosing in a 96-well plate.BSK_SAg_PBMCCytotoxicity is an assay component measured in the BSK_SAg assay. It measures Alamar blue related to cell death using Alamar Blue Reduction technology.Data from the assay component BSK_SAg_PBMCCytotoxicity was analyzed into 1 assay endpoint. This assay endpoint, BSK_SAg_PBMCCytotoxicity, was analyzed with bidirectional fitting relative to DMSO as the negative control and baseline of activity. Using a type of viability reporter, gain or loss-of-signal activity can be used to understand changes in the viability. Furthermore, this assay endpoint can be referred to as a secondary readout, because this assay has produced multiple assay endpoints where this one serves a viability function. To generalize the intended target to other relatable targets, this assay endpoint is annotated to the cell cycle intended target family, where the subfamily is cytotoxicity.
The levels of cell surface (or secreted, indicated by the prefix "s") biomarker endpoints were measured by ELISA. Overt cytotoxicity to cells in confluent adherent cultures (all systems other than the BT system) was assessed by measuring total protein levels using sulforhodamine B (SRB) staining in parallel cultures at the time of biomarker measurements, indicated as SRB endpoints. For proliferation assays for adherent cell types, individual cell types are cultured at sub-confluence and relative cell numbers quantified by SRB staining at time points optimized for each system (48 h: 3C and CASM3C systems; 72 h: BT and HDF3CGF systems; 96 h: SAg system). SRB was performed by staining cells with 0.1% SRB after fixation with 10% TCA and reading wells at 560 nm.Viability and proliferation of PBMC (T cells) was quantified by Alamar Blue reduction for the SAg and BT systems. For PBMC viability (referred to as PBMC Cytotoxicity within the assay endpoint names), cells were plated (75,000/well in a 96-well plate) and then chemical samples added for 1 h before addition of activators, SEB and TSST-1 (20 ng/mL final concentration each). Cells were incubated for 90 h. Then, Alamar Blue (20 uL/well) (Invitrogen, Cat DAL1100) was added for 6 h, and the plates were read with a fluorescence microplate reader at 546/580 nm (excitation/emission). For PBMC proliferation, cells were plated and activated as above but incubated for only 16 h prior to addition of Alamar Blue. Plates were read after 6 h.
Take `COS(C)(=O)=O`: the outcome was inactive.
In the case of `CC(=O)c1ccccc1`, the outcome was inactive.
In the case of `CCCCCOC(C)=O`, the AC50 was 30.3 µM (active).
For the compound `OCc1ccccc1`, the outcome was inactive.
Still for that read-out and setting: as for `OCCOCCOCCO`, the entry is “inactive”; as for `c1ccc2ncccc2c1`, “inactive”.
For the compound `CCc1ccc(O)c(C(C)(C)C)c1`, the half-maximal activity concentration (AC50) was 34.7 µM (active).
As to `CCCCCCCCN(C)C`, the outcome was inactive.
The same measure, in the same setting: as for `OCCNCCO`, the entry is “inactive”.
The same measure, in the same setting: as for `OC(Cn1cncn1)(Cn1cncn1)c1ccc(F)cc1F`, the entry is “inactive”.
The same measure, in the same setting: in the case of `C[Si](C)(C)C(F)(F)C(F)(F)C(F)(F)F` it was “inactive”.
Turning to `CC(C)CCCCCCOC(=O)C1CCCCC1C(=O)OCCCCCCC(C)C` (stereo not given), the concentration at half-maximal activity (AC50) was 3.51 µM (active).
As for `O=C(O)[C@H](O)[C@@H](O)C(=O)O`, the outcome was inactive.
Regarding `NC(N)=O`, the result was inactive.
For the compound `CC(C)c1nnc2ccc(-c3ocnc3-c3cc(F)ccc3F)cn12`, the AC50 is 0.882 µM (active).
Turning to `CCn1nc(C)c2c1C(=O)NCC(c1ccc(O)cc1)=N2`, the result was inactive.
The same measure, in the same setting: in the case of `CC(C)C(=O)Nc1ccc([N+](=O)[O-])c(C(F)(F)F)c1` it was “inactive”.
Same read-out and setting: as for `FC(F)=C(F)C(F)(F)C(F)(F)C(F)(F)C(F)(F)C(F)(F)C(F)(F)F`, the entry is “inactive”.
In the case of `O=C1CN(N=Cc2ccc([N+](=O)[O-])o2)C(=O)N1`, the outcome was inactive.
Regarding `COc1cc2c(c(OC)c1OC)-c1ccc(OC)c(=O)cc1[C@@H](NC(C)=O)CC2`, the outcome was inactive.
Still for that read-out and setting: in the case of `OC[C@H]1O[C@@](CO)(O[C@H]2O[C@H](CO)[C@@H](O)[C@H](O)[C@H]2O)[C@@H](O)[C@@H]1O` it was “inactive”.
With `C=CCc1cc(S(=O)(=O)c2ccc(O)c(CC=C)c2)ccc1O`, the half-maximal activity concentration (AC50) was 36.8 µM (active).
Consider `c1ccc(C(O[C@@H]2CCCN(CCc3ccc4c(c3)OCO4)C2)c2ccccc2)cc1`, for which the AC50 was 28.4 µM (active).
Regarding `Cc1nccn1-c1ccc(Sc2cccc(C3(C(N)=O)CCOCC3)c2)cc1`, the result was inactive.
`FC(F)(F)C(F)(F)C(F)(F)C(F)(F)C(F)(F)C(F)(F)I`: the outcome was inactive.
Consider `CCCC(CCC)C(=O)O`, for which the result was inactive.
The same measure, in the same setting: as for `NC(=O)N(O)[C@@H]1COc2cc(OCc3ccccc3)ccc21`, the entry is “inactive”; as for `O=C(O)c1cccc(C(=O)O)c1`, “inactive”; as for `CCCCCCCC/C=C\CCCCCCCC(=O)OC[C@@H](O)[C@H]1OC[C@H](O)[C@H]1O`, “inactive”.
Still for that read-out and setting: as for `O=C(Cl)C(F)(F)C(F)(F)C(F)(F)C(=O)Cl`, the entry is “inactive”; as for `OCCC(F)(F)C(F)(F)C(F)(F)C(F)(F)F`, “inactive”; as for `OC(CCl)CCl`, “inactive”.
Consider `C[C@@H](Oc1ccc(CNC(=O)c2cccnc2Oc2ccc3c(c2)OCO3)c(F)c1)C(=O)O`, for which the outcome was inactive.
Regarding `COc1cc(C(C)C)c2c(c1)S(=O)(=O)N(COc1cc(=O)n3cccc(OCCN4CCCCC4)c3n1)C2=O`, the result was inactive.
On to `S=P(N1CC1)(N1CC1)N1CC1`, for which the outcome was inactive.
Consider `CCN(CC)C(=S)SSC(=S)N(CC)CC`, for which the AC50 is 20 µM (active).
Take `FC(F)(F)COC(OCC(F)(F)F)OCC(F)(F)F`: the result was inactive.
Same read-out and setting: as for `CC[C@H](C)C(=O)O[C@H]1C[C@H](O)C=C2C=C[C@H](C)[C@H](CC[C@@H](O)C[C@@H](O)CC(=O)O)[C@H]21`, the entry is “inactive”.
Still for that read-out and setting: in the case of `Cn1cc[nH]c1=S` it was “inactive”; in that of `CCOC(N)=O`, “inactive”.
